The panel holds about 79,000 compounds, 15% with a hit somewhere; the sample as a whole holds those more often. Unmarked numbers belong to inactive results. Activity calls are given as the source filed them. Cut-off read from the data, not from the text of the source: active = growth inhibition above about 70%; inactive = the rest.

Test [1] is described as follows: NCI Yeast Anticancer Drug Screen. Data for the rad50 strain (AID 155).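 Note: 0% = growth of vehicle-only cultures of the same strain.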 Particulars: S. cerevisiae rad50 strain growth inhibition, active compounds read high. An outline of the steps:
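Cells are treated with compound, grown, and their growth is then scored against vehicle-only cultures of the same repair-deficient yeast strain.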

The nature of test [2]: NCI Yeast Anticancer Drug Screen. Data for the mec2-1 strain (AID 157). Particulars: S. cerevisiae mec2-1 strain, active compounds read high. The procedure, abridged:
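Test agents were screened against the mec2-1 yeast strain, with defined DNA repair or cell cycle alteration. Growth was scored as inhibition against vehicle-only controls.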

Test [3] is described as follows: NCI Yeast Anticancer Drug Screen. Data for the sgs1 mgt1 strain (AID 161).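 Note: 0% = growth of cultures given vehicle only.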 The note with it: S. cerevisiae sgs1 mgt1 strain, active compounds read high. The procedure, abridged:
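Read-out: growth inhibition vs vehicle controls. Cells: mutant yeast strain deficient in DNA damage repair.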

Test [4] can be described thus: NCI Yeast Anticancer Drug Screen. Data for the cln2 rad14 strain (AID 165).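 Note: 0% = growth equal to vehicle treated cultures.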 Particulars: S. cerevisiae cln2 rad14 strain, active compounds read high. The procedure, abridged: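 Growth of compound-exposed yeast (cln2 rad14 genotype) measured and expressed as inhibition relative to vehicle.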
Test [5] is described as follows: NCI Yeast Anticancer Drug Screen. Data for the bub3 strain (AID 167). Particulars: S. cerevisiae bub3 mutant strain, active compounds read high. The procedure, abridged: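 Part of a panel of yeast mutants defective in DNA damage repair or cell cycle regulation. Each strain is grown with compound, and inhibition is calculated relative to solvent-treated cultures.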
Test [6] is described as follows: NCI Yeast Anticancer Drug Screen. Data for the mlh1 rad18 strain (AID 175). Particulars: S. cerevisiae mlh1 rad18 strain growth inhibition, active compounds read high. The procedure, abridged:
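In this whole-cell yeast screen, a strain with altered DNA damage repair is challenged with compound, and its growth is measured against matched vehicle-treated controls.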

[7] abbreviates: at 5.0 µM (retest, dose inferred, filed as 0.5).
[8] abbreviates: at 50.0 µM (retest, dose inferred, filed as 5.0).

Consider `COC(=O)c1nnc(C(=O)OC)c2c1[nH]c1ccccc12`, for which the growth inhibition in test [1] (setting [7]) is 4%; in test [1] (setting [8]), 77% (active); in test [1] (at 50.0 µM), 79% (active); in test [2] (setting [7]), 2%; in test [2] (setting [8]), 48%; in test [2] (at 50.0 µM), 28.4%. Moreover, the growth inhibition in test [3] (setting [7]) was 2%; in test [3] (setting [8]), 50%; in test [3] (at 50.0 µM), 55.3%; in test [4] (setting [7]), -2%; in test [4] (setting [8]) it was 11%; in test [4] (at 50.0 µM), 10.6%. Also, the growth inhibition is 0% in test [5] (setting [7]); 37% in test [5] (setting [8]); 42.9% in test [5] (at 50.0 µM); -3% in test [6] (setting [7]); 52% in test [6] (setting [8]); 40.1% in test [6] (at 50.0 µM).

Take `CCOC(=O)c1ccc2c(c1)Cc1cc([N+](=O)[O-])ccc1-2`: the growth inhibition in test [1] (setting [7]) is 1%; in test [1] (setting [8]), 65%; in test [1] (at 50.0 µM), 43.6%; in test [2] (setting [7]) it was -2%; in test [2] (setting [8]) it was 37%; in test [2] (at 50.0 µM) it was 15.8%. The growth inhibition in test [3] (setting [7]) was 7%; in test [3] (setting [8]), 72% (active); in test [3] (at 50.0 µM), 51%; in test [4] (setting [7]) it was -97%; in test [4] (setting [8]) it was 12%; in test [4] (at 50.0 µM), 4.15%. The growth inhibition in test [5] (setting [7]) is 43%; in test [5] (setting [8]), 89% (active); in test [5] (at 50.0 µM) it was 80.8% (active); in test [6] (setting [7]), 7%; in test [6] (setting [8]), 57%; in test [6] (at 50.0 µM) it was 58.1%.

In the case of `CC(=O)N(C)c1ccc(/C=C2\C=Cc3ccccc32)cc1`, the growth inhibition in test [1] (setting [7]) was 9%; in test [1] (setting [8]), 91% (active); in test [1] (at 50.0 µM), 41.2%; in test [2] (setting [7]) it was 4%; in test [2] (setting [8]), 94% (active); in test [2] (at 50.0 µM), 39.7%. The growth inhibition in test [3] (setting [7]) is 10%; in test [3] (setting [8]) it was 93% (active); in test [3] (at 50.0 µM) it was 26.3%; in test [4] (setting [7]) it was -4%; in test [4] (setting [8]), 81% (active); in test [4] (at 50.0 µM), 32.8%. Besides, the growth inhibition in test [5] (setting [7]) is 7%; in test [5] (setting [8]) it was 94% (active); in test [5] (at 50.0 µM), 72.2% (active); in test [6] (setting [7]), 11%; in test [6] (setting [8]), 92% (active); in test [6] (at 50.0 µM), 56.3%.

Take `O=C(O)c1ccc2c(O)c3ccccc3c(O)c2c1`: the growth inhibition in test [1] (setting [7]) is 3%; in test [1] (setting [8]), 72% (active); in test [1] (at 50.0 µM), 99.6% (active); in test [2] (setting [7]), 1%; in test [2] (setting [8]) it was 41%; in test [2] (at 50.0 µM), 99.5% (active). The growth inhibition in test [3] (setting [7]) is 3%; in test [3] (setting [8]), 52%; in test [3] (at 50.0 µM) it was 99.6% (active); in test [4] (setting [7]), 4%; in test [4] (setting [8]), 50%; in test [4] (at 50.0 µM), 93.5% (active). The growth inhibition was 21% in test [5] (setting [7]); 57% in test [5] (setting [8]); 99.5% (active) in test [5] (at 50.0 µM); 5% in test [6] (setting [7]); 65% in test [6] (setting [8]); 99.2% (active) in test [6] (at 50.0 µM).

Regarding `c1ccc(N2CCN(c3ccccc3)C2Cc2c[nH]c3ccccc23)cc1`, the growth inhibition is 30% in test [1] (setting [7]); 98% (active) in test [1] (setting [8]); 99.2% (active) in test [1] (at 50.0 µM); 19% in test [2] (setting [7]); 99% (active) in test [2] (setting [8]); 98.4% (active) in test [2] (at 50.0 µM). Besides, the growth inhibition in test [3] (setting [7]) is 25%; in test [3] (setting [8]), 98% (active); in test [3] (at 50.0 µM), 99.4% (active); in test [4] (setting [7]), 17%; in test [4] (setting [8]) it was 99% (active); in test [4] (at 50.0 µM) it was 92.5% (active). For the same molecule, the growth inhibition is 61% in test [5] (setting [7]); 98% (active) in test [5] (setting [8]); 99.2% (active) in test [5] (at 50.0 µM); 61% in test [6] (setting [7]); 99% (active) in test [6] (setting [8]); 98.9% (active) in test [6] (at 50.0 µM).

`CC(=O)N1OC2(C)c3ccccc3C1(C)c1ccccc12`: the growth inhibition in test [1] (setting [7]) is 99% (active); in test [1] (setting [8]), 94% (active); in test [1] (at 50.0 µM), 99.2% (active); in test [2] (setting [7]) it was 99% (active); in test [2] (setting [8]), 97% (active); in test [2] (at 50.0 µM), 99.4% (active). In addition, the growth inhibition in test [3] (setting [7]) was 99% (active); in test [3] (setting [8]) it was 96% (active); in test [3] (at 50.0 µM), 97.9% (active); in test [4] (setting [7]), 98% (active); in test [4] (setting [8]), 95% (active); in test [4] (at 50.0 µM), 99.2% (active). Moreover, the growth inhibition was 99% (active) in test [5] (setting [7]); 96% (active) in test [5] (setting [8]); 99.4% (active) in test [5] (at 50.0 µM); 99% (active) in test [6] (setting [7]); 95% (active) in test [6] (setting [8]); 99.1% (active) in test [6] (at 50.0 µM).

For the molecule `CN(C)N=Nc1c(-c2cccs2)n[nH]c1C(F)(F)F`, the growth inhibition in test [1] (setting [7]) is 98% (active); in test [1] (setting [8]), 99% (active); in test [1] (at 50.0 µM), 99.4% (active); in test [2] (setting [7]), 99% (active); in test [2] (setting [8]), 100% (active); in test [2] (at 50.0 µM), 99.8% (active). The growth inhibition in test [3] (setting [7]) was 100% (active); in test [3] (setting [8]), 100% (active); in test [3] (at 50.0 µM) it was 99.6% (active); in test [4] (setting [7]) it was 99% (active); in test [4] (setting [8]), 99% (active); in test [4] (at 50.0 µM), 99.5% (active). Further, the growth inhibition in test [5] (setting [7]) is 99% (active); in test [5] (setting [8]) it was 99% (active); in test [5] (at 50.0 µM) it was 99.5% (active); in test [6] (setting [7]), 99% (active); in test [6] (setting [8]) it was 99% (active); in test [6] (at 50.0 µM) it was 99.6% (active).

For the molecule `O=P(C(=S)Nc1ccccc1Cl)(c1ccccc1)c1ccccc1`, the growth inhibition in test [1] (setting [7]) was 15%; in test [1] (setting [8]) it was 96% (active); in test [1] (at 50.0 µM), 88.5% (active); in test [2] (setting [7]) it was 16%; in test [2] (setting [8]), 98% (active); in test [2] (at 50.0 µM) it was 90.5% (active). Also, the growth inhibition in test [3] (setting [7]) was -1%; in test [3] (setting [8]), 96% (active); in test [3] (at 50.0 µM) it was 92.8% (active); in test [4] (setting [7]), -6%; in test [4] (setting [8]), 97% (active); in test [4] (at 50.0 µM), 87.5% (active). In addition, the growth inhibition in test [5] (setting [7]) was -26%; in test [5] (setting [8]), 97% (active); in test [5] (at 50.0 µM), 89.2% (active); in test [6] (setting [7]), -26%; in test [6] (setting [8]), 96% (active); in test [6] (at 50.0 µM) it was 89.2% (active).

For `Cc1cc(Sc2ccccc2)c2c(C)ccc(C(C)C)cc1-2`, the growth inhibition in test [1] (setting [7]) is 0%; in test [1] (setting [8]), -7%; in test [1] (at 50.0 µM), -13.8%; in test [2] (setting [7]), -8%; in test [2] (setting [8]) it was -12%; in test [2] (at 50.0 µM), 61.4%. Besides, the growth inhibition in test [3] (setting [7]) is 1%; in test [3] (setting [8]), 6%; in test [3] (at 50.0 µM), -0.65%; in test [4] (setting [7]) it was -16%; in test [4] (setting [8]), -9%; in test [4] (at 50.0 µM), 78.2% (active). Further, the growth inhibition in test [5] (setting [7]) was -5%; in test [5] (setting [8]), -10%; in test [5] (at 50.0 µM) it was 21.4%; in test [6] (setting [7]), -2%; in test [6] (setting [8]) it was -3%; in test [6] (at 50.0 µM), 58%.

Values taken from PubChem BioAssay (NCI).
